About 79,000 compounds went through this panel and 15% of them were active in at least one assay; those are over-represented in the sample as a whole. Activity calls are given as the source filed them. Rule as the data show it: active = growth inhibition above about 70%; inactive = the rest.
Legend:
[1] = NCI Yeast Anticancer Drug Screen. Data for the rad50 strain (AID 155);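 also: 0% = growth of vehicle-only cultures of the same strain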; conditions: S. cerevisiae rad50 strain growth inhibition; at 50.0 µM; stronger effect = higher value
Outline: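 DNA repair mutant yeast, compound exposure, growth read-out; inhibition is taken relative to vehicle.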

[2] = NCI Yeast Anticancer Drug Screen. Data for the mec2-1 strain (AID 157); conditions: S. cerevisiae mec2-1 strain, at 50.0 µM, stronger effect = higher value
Outline: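 Yeast mec2-1 mutant treated with compound. Readout: growth inhibition vs vehicle controls.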

[3] = NCI Yeast Anticancer Drug Screen. Data for the sgs1 mgt1 strain (AID 161);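 also: 0% = growth of cultures given vehicle only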; conditions: S. cerevisiae sgs1 mgt1 strain, at 50.0 µM, stronger effect = higher value
Outline: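 Inhibition of yeast growth, normalised to vehicle-treated controls, is reported for a strain bearing genetic alterations in DNA damage repair.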

[4] = NCI Yeast Anticancer Drug Screen. Data for the cln2 rad14 strain (AID 165);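 also: 0% = growth equal to vehicle treated cultures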; conditions: S. cerevisiae cln2 rad14 strain, at 50.0 µM, stronger effect = higher value
Outline: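 cln2 rad14 yeast strain; compound exposure; growth inhibition read vs vehicle controls.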

[5] = NCI Yeast Anticancer Drug Screen. Data for the bub3 strain (AID 167); conditions: S. cerevisiae bub3 mutant strain, at 50.0 µM, stronger effect = higher value
Outline: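 In this screen, a yeast mutant lacking normal mitotic checkpoint function is challenged with compound. Relative growth versus vehicle gives the inhibition value.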

[6] = NCI Yeast Anticancer Drug Screen. Data for the mlh1 rad18 strain (AID 175); conditions: S. cerevisiae mlh1 rad18 strain growth inhibition; at 50.0 µM; stronger effect = higher value
Outline: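 Yeast w/ defined DNA-repair lesions; compound exposure; growth vs vehicle controls → % inhibition.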

Measured: growth inhibition

NNC1CCN(Cc2ccccc2)CC1
inactive: [1] 2.5% | [2] -16.8% | [3] 0.25% | [4] 22.2% | [5] -1.9% | [6] 14.2%

CN1C(=O)C2CSCN2C1=S (stereo unspecified)
inactive: [1] -38% | [2] -7.7% | [3] -5.4% | [4] -12.3% | [5] -13.6% | [6] 5.1%

CC/C(=N/O)C(C)C(=O)CCC(=O)Nc1ccc(Cl)cc1 (stereo unspecified)
inactive: [1] -11.6% | [2] -7% | [3] 0.15% | [4] 7.35% | [5] 8.15% | [6] -5.65%

CS(=O)(=O)CC(=O)c1ccc(O)cc1O
inactive: [1] 4.55% | [2] 3.55% | [3] -0.6% | [4] -43.2% | [5] -13.1% | [6] -7%

CC(=O)/C(=C/n1c(=S)sc2ccccc21)C(=O)Nc1ccc([N+](=O)[O-])cc1
inactive: [1] 6.4% | [2] 4.55% | [3] -2.45% | [4] -15.8% | [5] -19.8% | [6] -8.7%

CCCc1c(OC)c(=O)c2c(OC)cc(OC)c3c4c(OC)cc(OC)c5c(=O)c(OC)c(CCC)c(c1c23)c54
active: [1] 88.3% | [2] 92% | [3] 86.4% | [4] 88.5% | [5] 83% | [6] 92.6%

O=C(COc1ccc(Cl)cc1Cl)Nc1ccc(N=Nc2ccccc2)cc1
inactive: [1] -0.5% | [2] 7.55% | [3] -1.95% | [4] -3.65% | [5] -2.8% | [6] 19.9%

O=C(c1ccc(Cl)cc1)c1nnc(Cl)s1
inactive: [1] -4.7% | [2] 2.2% | [3] -6.7% | [4] -10.8% | [5] 24.8% | [6] 2.3%

CC(Oc1ccc(OCC2CCCCC2)cc1)C(=O)OCC(=O)c1ccc(-c2ccccc2)cc1 (stereo unspecified)
inactive: [1] -9.75% | [2] -7.4% | [3] -19.1% | [4] -3.15% | [5] -7.7% | [6] -11.3%

Cc1ccc(S(=O)(=O)OCC2OCOC2C2OCOC2CI)cc1 (stereo unspecified)
inactive: [1] 12.2% | [2] 3% | [3] 2.6% | [4] -9.9% | [5] 10.1% | [6] 13.2%

O=C(O)/C=C/c1cnc[nH]1
inactive: [1] -4.9% | [2] -2.3% | [3] -5.65% | [4] 11.9% | [5] 9.65% | [6] -1%

C[n+]1c(I)ccc2ccccc21
inactive: [1] 35% | [2] 36.5% | [3] 53.4% | [4] 15% | [5] 15.9% | [6] 36.3%

O=[N+]([O-])c1ccc2[nH]c(-c3ccccc3)cc2c1
inactive: [1] 5.2% | [2] 10.8% | [3] -3.6% | [4] 7.3% | [5] -2.2% | [6] 18.9%

COC(=O)c1cc(C)ncc1C#N
inactive: [1] 0.45% | [2] 1.15% | [3] -4.7% | [4] 0.3% | [5] 2.95% | [6] 8%

CCOC(=O)NC(Nc1ccc(C(=O)OCC)cc1)(C(F)(F)F)C(F)(F)F
inactive: [1] 0.25% | [2] 3.25% | [3] -15.2% | [4] -16% | [5] -13.2% | [6] 0.55%

C=CC1CNCCC1CCC(=O)c1ccnc2ccc(OC)cc12 (stereo unspecified)
inactive: [1] 7.75% | [2] -9.6% | [3] -1.2% | [4] 5.85% | [5] 1.15% | [6] 4.4%

C=C(C)C(C)(C)n1[nH]c(=O)n(-c2ccccc2)c1=O
inactive: [1] 13.2% | [2] -0.05% | [3] -0.3% | [4] -23.1% | [5] -13.4% | [6] 0%

COC(=O)c1cc(CC2Cc3cc4c(cc3C2)CCC4)cc2c1CCC2
inactive: [1] -16.7% | [2] -8.85% | [3] -29.1% | [4] 15.3% | [5] 0.7% | [6] -1.25%

CCOC(=O)CN1CN(CCc2ccccc2)CC(C)(C)C1OCC (stereo unspecified)
inactive: [1] 37.1% | [2] 31.6% | [3] 43.4% | [4] 20.6% | [5] 41.2% | [6] 39.5%

O/N=C\c1cccc[n+]1Cc1ccc2ccccc2c1Br
inactive: [1] -1.7% | [2] 1.95% | [3] -7.55% | [4] -7.05% | [5] 10.7% | [6] -1.75%

COC1OC2COC(c3ccccc3)OC2C(O)C1N=[N+]=[N-] (stereo unspecified)
inactive: [1] 3.4% | [2] 0.7% | [3] -1.35% | [4] -19.9% | [5] -4.4% | [6] 7.9%
